NIH3T3 tox – kills NIH 3T3 cells | NIH 3T3 viability, CellTiter-Glo ATP luminescence, 48-72 h | Potency, µM (highest dose often 96.7 µM), actives largely listed as inhibitors | 94,000 compounds, 4.3% hits; note: nearly all actives have a fitted effect of over 55% in size
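ATP-dependent luminescence (CellTiter-Glo) served as the viability signal for NIH 3T3 cells treated with compound for 48 or 72 hr at 37 °C.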
GPT2 inh – inhibitors of human GPT2 alanine aminotransferase | AID 1671188 | Recombinant GPT2, coupled pyruvate oxidase/HRP Amplex Red fluorescence | Q8TD30 | 100,000 compounds, 0.25% hits | Potency, µM (doses to about 57.7 µM), hits mostly inhibitors; note: nearly all actives have a fitted effect of over 60% in size
Target sequence (Q8TD30 whole entry, looked up): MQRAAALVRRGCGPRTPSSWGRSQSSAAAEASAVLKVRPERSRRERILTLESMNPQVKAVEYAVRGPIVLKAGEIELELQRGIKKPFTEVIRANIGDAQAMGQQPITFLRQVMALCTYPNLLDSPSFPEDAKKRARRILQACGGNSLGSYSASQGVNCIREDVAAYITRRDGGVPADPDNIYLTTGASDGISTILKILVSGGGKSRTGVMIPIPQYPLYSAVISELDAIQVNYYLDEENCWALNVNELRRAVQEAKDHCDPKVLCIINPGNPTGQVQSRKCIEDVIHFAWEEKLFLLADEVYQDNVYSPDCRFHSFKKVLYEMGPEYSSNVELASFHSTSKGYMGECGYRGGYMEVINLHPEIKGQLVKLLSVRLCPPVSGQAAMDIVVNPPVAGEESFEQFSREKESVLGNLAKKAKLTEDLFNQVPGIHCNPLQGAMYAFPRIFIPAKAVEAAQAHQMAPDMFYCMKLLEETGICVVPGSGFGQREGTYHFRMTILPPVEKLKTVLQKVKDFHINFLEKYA
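Inhibition is scored from Amplex Red fluorescence generated when pyruvate oxidase and HRP act on pyruvate released by GPT2. Reactions contain 10ng/uL enzyme, 250uM a-KG and 2mM L-alanine and run 30 min at room temperature.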
HEK cytotox – kills HEK 293 cells; 94,000 compounds, 6.6% hits; Potency, µM (titrated, usually from 115 µM), most hits filed as inhibitors; AID 1345083; HEK 293 viability, ATP luminescence (CellTiter-Glo), 48-72 h; note: nearly all actives have a fitted effect of over 60% in size
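Cells seeded first (HEK 293, 250 cells/well), then compound added by pintool. Incubation ran 48 or 72 hr at 37 degree Celsius. CellTiter-Glo was added and luminescence imaged after 10 min at room temperature.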
NPR1 antag – blocks ANP-stimulated signaling of human Npr1 receptor; P16066; HEK293 hNpr1 GloSensor cGMP, ANP-stimulated luminescence; Potency, µM (top dose mostly 46.3 µM), actives largely listed as inhibitors; 76,000 compounds, 1.6% hits; AID 1347048; calls by dose curve; note: nearly all actives have a fitted effect of over 60% in size
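Compound pre-incubated 30 min at room temperature on GloSensor-loaded HEK293 cells stably carrying hNpr1 and the pGS-40F cGMP biosensor. Stimulation uses hNppA at 0.1 nM final; luminescence is taken at baseline and 20 min post-agonist.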
FLuc inh-1 – blocks purified firefly luciferase enzyme activity. purified P. pyralis luciferase, luminescence, biochemical. Potency, µM (highest dose often 115 µM), usual class: inhibitors. 76,000 compounds, 2.5% hits. AID 1347043; note: nearly all actives have a fitted effect of over 65% in size
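Purified P. pyralis luciferase (10nM final) in 50mM Tris acetate pH 7.5, 10mM Mg acetate, 0.01% Tween-20, 0.05% BSA with 10uM D-luciferin and 10uM ATP. Compounds titrated qHTS. Luminescence imaged on CCD.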
FLuc SDR -ATP – firefly luciferase binding stabilization, ATP absent. 1,300 compounds, 7.8% hits. shares compounds with FLuc inh-1. Purified FLuc-C-HiBiT, Nano-Glo HiBiT luminescence, no ATP. Potency, µM (doses to about 32.7 µM), usual class: activators; note: nearly all actives have a fitted effect of over 55% in size
FLuc SDR ATP – firefly luciferase binding stabilization, ATP added; 1,300 compounds, 8.7% hits; purified FLuc-C-HiBiT + ATP, HiBiT complementation luminescence; shares compounds with FLuc inh-1; Potency, µM (doses to about 32.7 µM), usual class: activators;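 note: signal reports ligand binding via conformational change of the enzyme rather than luciferase catalysis; nearly all actives have a fitted effect of over 55% in size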
FLuc inh-2 – firefly luciferase enzyme inhibition; shares compounds with FLuc inh-1; purified FLuc-C-HiBiT enzyme, luciferin luminescence; Potency, µM (highest dose often 32.7 µM), most hits filed as inhibitors; 1,300 compounds, 42% hits; AID 1963320; note: nearly all actives have a fitted effect of over 70% in size
Hits are given with their value; – = inactive; ? = inconclusive; · = no result shown; [ ] = remark or other dose. Hits are enriched below; roughly 10% of the tested compounds scored in any of these assays. Unless noted, calls come from the whole dose curve; as a rule, active = well fitted curve in the direction sought with a large enough effect; inconclusive = small, poorly fitted or top-dose-only effect, or another doubt; inactive = no such curve, though single readings can be large; an effect the other way counts as inactive or inconclusive.

SMILES	NIH3T3 tox	GPT2 inh	HEK cytotox	NPR1 antag	FLuc inh-1	FLuc SDR -ATP	FLuc SDR ATP	FLuc inh-2
O=C(C1CCCN1C(=O)c1ccccc1Cl)N1CCC(c2nc3ccncc3[nH]2)C1 (stereo unspecified)	–	–	–	·	·	·	·	·
O=C(c1ccc(CSc2nc3ccncc3n2Cc2ccccc2F)cc1)N1CCCCC1	·	·	·	·	·	–	–	?
Cc1noc(C)c1Cc1c(C(=O)N2CCC(c3nc(C(=O)N4CCOCC4)c(C)o3)CC2)noc1C	–	–	–	·	·	·	·	·
COc1ccc(CN2CC3(COCC2=O)CN(c2ccc(C(F)(F)F)cn2)C3)cc1F	?	–	?	–	–	·	·	·
O=C(Nc1ccc(F)cc1)c1cc2cccnn2n1	?	–	?	–	14µM	–	–	?
CNCC(=O)N1CCC2(CC1)CN(CCOc1ccccc1)C(=O)O2	–	–[11.5 µM]	–	–	–	·	·	·
CCCc1nn2cc(-c3ccc(C)c(C)c3)nc2s1	·	·	·	·	·	?	?	0.62µM
COc1cccc(-c2cc3c(=O)n(CCNC(=O)c4ccccc4Cl)ccn3n2)c1	–	–	?	–	12.6µM	–	–	?
O=C(Cc1c[nH]c2ncc(-c3ccccc3)cc12)NCCc1ccccc1	?	?	?	?	–	·	·	·
O=C(Nc1cccc(-c2ccc(N3CCCC3)nn2)c1)c1c(F)cccc1F	?	–	40µM	–	7.1µM	?	?	8.8µM
O=C(Nc1cnc(-c2ccccc2)nc1)C1CCCC1	–	–	?	10µM	1µM	?	?	2.48µM
O=C(Nc1ccccc1-c1nc2ccccc2s1)c1cc(Cl)cc(Cl)c1	·	·	·	·	·	–	–	–
CC(C)(C)c1ccc(C(=O)N2CCC(c3n[nH]c(=O)n3-c3ccccc3)CC2)cc1	–	–	?	–	–	·	·	·
CCc1ccc(-c2nc(CSCC(=O)NCc3ccc(C)cc3)c(C)o2)cc1	·	·	·	·	·	–	–	?
Cc1cc(C)cc(OCC(=O)Nc2ccc(-c3nc4ccccc4s3)cc2)c1	·	·	·	·	·	–	–	–
O=C(Nc1ccccc1-c1nc2ccccc2s1)c1ccc(F)cc1	·	·	·	·	·	–	–	–
CCOC(=O)N1CCc2c(sc(NCc3sccc3C)c2C(=O)Nc2ccc(OC)cc2OC)C1	·	·	·	·	·	–	?	4.95µM
O=C1NCCCCCCN(C(=O)COc2ccccc2)[C@H]2C[C@H](c3nc(-c4cnccn4)no3)C[C@@H]12	–	–	?	–	–	·	·	·
O=C(COc1ccccc1)N1CCCCCC1c1nnc(-c2ccccc2)o1 (stereo unspecified)	–	–	–	·	·	·	·	·
Cc1ccc(C(=O)Nc2cccc(-c3ccc(N4CCN(C)CC4)nn3)c2)cc1C	25µM	–	?	–	6.3µM	?	?	3.9µM
CCC(=O)N1CCc2c(C(=O)O)cccc21	–	–	–	–	28µM	–	–	–
Cc1ccc(CN2CCCC(c3nc(-c4cccnc4)no3)CCNC(=O)CC2)o1 (stereo unspecified)	?	–	?	–	–	·	·	·
CCOc1ccc(-c2cc(CCCC(=O)NCCc3ccc(OCC)c(OCC)c3)no2)cc1	·	·	·	·	·	–	?	3.5µM
O=C(NCc1ccc(Cl)cc1)c1cn2cc(-c3ccc(C(F)(F)F)cc3)sc2n1	–	–	–	·	·	·	·	·
C=CCCC(CN1CCOCC1)Oc1ccc(-c2nc(C)no2)cn1 (stereo unspecified)	–	–	–	–	–	·	·	·
SMILES	NIH3T3 tox	GPT2 inh	HEK cytotox	NPR1 antag	FLuc inh-1	FLuc SDR -ATP	FLuc SDR ATP	FLuc inh-2
CC(C)(C)c1ccc(C(=O)Nc2ccc([C@H]3OCC(=O)N[C@@H]3CO)cc2)cc1	89µM	–	?	–	10µM	–	–	?
Cn1ccnc1C(O)c1cc2n(n1)CCN(c1ncnc3nc[nH]c13)C2 (stereo unspecified)	–	–	–	–	–	–	–	–
Cc1cn2nc(C(=O)N3CCCCC3)cc2c(N(C)Cc2ccccc2)n1	?	–	?	–	–	·	·	·
O=C(NCCc1cnc[nH]1)c1ccc2nc(-c3ccc(F)cc3)cn2c1	?	–	?	–	10µM	–	–	?
COc1ccc(-c2nc(CC3CCN(C(=O)c4ccoc4)C3)no2)cc1 (stereo unspecified)	?	–	?	·	·	·	·	·
COc1ccc(C(=O)N2CCC(n3cc(-c4nc(-c5ccccc5)no4)nn3)C2)cc1OC (stereo unspecified)	–	–	?	?	?	·	·	·
COc1ccc(-c2cnc(Nc3cccc(N[S+](C)(=O)[O-])c3)c3c2CCO3)cn1	?	–	89µM	–	14µM	–	–	?
CN(Cc1cccc(OC(F)(F)F)c1)Cc1cccc(C(F)(F)F)c1	–	–	–	·	·	·	·	·
COc1ccc(C(=O)Nc2ccccc2-c2nc3ccccc3s2)cc1OC	·	·	·	·	·	–	–	–
COc1ccccc1NC(=O)Nc1cccc(-c2ccc(N3CCOCC3)nn2)c1	?	–	?	?	1.4µM	?	?	3.1µM
COc1ccc(-c2cnc3[nH]cc(CC(=O)N4CCN(c5ccccn5)CC4)c3c2)cc1	?	–	79µM	?	7.1µM	–	–	?
COCCCNC(=O)C1CCCN1Cc1cccc(-c2cccc(OC)c2)c1 (stereo unspecified)	?	–	?	·	·	·	·	·
FC(F)(F)c1cc(-c2nc3ccccc3s2)cc(C(F)(F)F)c1	·	·	·	·	·	–	–	?
Cn1ncc2c(C(=O)NCc3ccc(Cl)cc3)cc(-c3ccc(C(F)(F)F)cc3)nc21	–	·	?	·	·	·	·	·
CN(Cc1nccs1)c1ccc(-c2nc(-c3ccccc3F)no2)cn1	–	–	?	?	2.8µM	–	–	?
COc1ccccc1-c1cccc(C(=O)N2CCN(C(=O)c3ccccc3)CC2)c1	–	–	?	·	·	·	·	·
COc1cccc(CNc2nc3ccccc3c3nc(-c4cccc(C)c4)nn23)c1	·	·	·	·	·	–	–	?
COc1ccc(C(=O)N2CCc3nc(C4CC4)nc(-c4ccc(O)cc4)c3CC2)cc1	–	–	–	·	·	·	·	·
Cc1cc2cc(-c3c(C)noc3C)nc(N3CCN(C)C(=O)C3)c2o1	?	–	?	–	–	·	·	·
O=C(COc1ccccc1)Nc1nnc(S(=O)(=O)Nc2ccccc2)s1	·	·	·	·	·	–	–	?
O=C(NC1CC1)c1ccccc1OC1CN(Cc2cccc(F)c2F)C1	–	–	?	–	–	·	·	·
COc1ccc(-n2nc3n(c2=O)CCN(Cc2ccc(C(F)(F)F)cc2)C3)cc1	?	–	?	·	·	·	·	·
CCCNc1cc(N2CCC(CCC(=O)O)CC2)ncn1	–	–	–	–	39.8µM	–	9.89µM	7.85µM
O=C1NC[C@@H](CCC(=O)N2CCCCC2)N2C[C@@H](NC(=S)Nc3ccc(Cl)cc3)C[C@@H]12	–	–	–	–	–	·	·	·

Compound activity: PubChem BioAssay, National Center for Advancing Translational Sciences (NCATS)
